Inconclusive results are not listed. Calls of active or inactive are those of the source. Calls come from the whole dose curve; as a rule, active = well fitted curve in the direction sought with a large enough effect; inconclusive = small, poorly fitted or top-dose-only effect, or another doubt; inactive = no such curve, though single readings can be large; an effect the other way counts as inactive or inconclusive. *1 amine or outer side, *2 acyl side, *3 side chain or, on linkers, in order; H or OH if unused. Where a SMILES comes first, the peptide text is derived from it. Bridges are numbered along the chain shown (N, C = ends). [ ]: non-standard residue; d: D form. The star is where a group is joined. ξ: configuration not given here. ξhTyr(3S-OH,4S-OH,3'-OSO3H) = NC(C(=O)O)[C@H](O)[C@@H](O)c1ccc(O)c(OS(=O)(=O)O)c1; Orn(4R-OH,5R-OH) = O=C([C@H](C[C@@H](O)[C@@H](O)N[*:3])N[*:1])[*:2]; X2 = CCCCCOc1ccc(-c2cc(-c3ccc(C(=O)*)cc3)no2)cc1; X3 = C[C@H]1CN([*:1])C(C(=O)[*:2])[C@H]1O; ξGln(3R-OH) = NC(=O)C[C@@H](O)C(N)C(=O)O; ξPro(4R-OH) = O=C(O)C1C[C@@H](O)CN1; ξThr(3R) = C[C@@H](O)C(N)C(=O)O
Columns and labels:
[1] = tested on: Zika virus NS2B-NS3 protease (linked construct); assay: Confirmatory screen NINDS AMC qHTS for Zika virus inhibitors (AID 1347152); note: potency is the fitted concentration of half-maximal effect; nearly all actives have a fitted effect of over 70% in size
In short: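 In this dose-response qHTS, AMC release from 10 microM Bz-Nle-KRR-AMC by 1 nM linked protease is measured over 15 minutes (about 20% conversion) at pH 8.0. Percent inhibition is fitted to a 4-parameter Hill curve.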

[2] = tested on: Zika virus NS2B-NS3 protease (unlinked complex); assay: Confirmatory screen GU AMC qHTS for Zika virus inhibitors (AID 1347153);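 note: enzyme at 25 nM with substrate at 10 µM below its Km of 18.3 µM; potency is the fitted concentration of half-maximal effect; nearly all actives have a fitted effect of over 70% in size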
In short: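 Compounds were preincubated 15 min at room temperature with 25 nM noncovalent NS2B-NS3 protease at pH 8.0; AMC substrate added at 10 microM and 15-min fluorescence gain (340/450 nm) converted to percent inhibition, fitted 4-parameter.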

[3] = Confirmatory screen GU Rhodamine qHTS for Zika virus inhibitors qHTS (AID 1347157); note: potency is the fitted concentration of half-maximal effect; nearly all actives have a fitted effect of over 70% in size
In short: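 Percent inhibition derives from the 15-min fluorescence change (ex 480, em 540 nm), normalized to no-enzyme and no-inhibitor wells. Reactions contained 25 nM NS2B-NS3 complex and 1.5 microM substrate in 10 mM Tris-HCl pH 8.0.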

[4] = tested on: Zika virus NS2B-NS3 protease (unlinked complex); assay: Primary screen GU Rhodamine qHTS for Zika virus inhibitors: Unlinked NS2B-NS3 protease assay (AID 1347159); note: nearly all actives have a fitted effect of over 60% in size; note: potency is the fitted concentration of half-maximal effect
In short: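 Percent inhibition came from the 15-min rise in Rhodamine110 fluorescence (1.5 microM substrate, ~15% conversion), normalized to no-inhibitor and no-enzyme wells and Hill-fitted. Unlinked protease, 25 nM, pH 8.0 Tris buffer; compounds up to 114 microM, 15-min preincubation.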

[5] = tested on: Zika virus NS2B-NS3 protease (linked construct); assay: Primary screen NINDS Rhodamine qHTS for Zika virus inhibitors (AID 1347160); note: nearly all actives have a fitted effect of over 55% in size; note: potency is the fitted concentration of half-maximal effect
In short: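 Rhodamine110-peptide cleavage (1.5 µM substrate) by 25 nM linked NS2B-NS3 enzyme at pH 8.0 (Tris, Tween 20), after 15 min RT preincubation with compounds; 15-min fluorescence change normalized to controls and Hill-fitted.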

[6] = Confirmatory screen NINDS Rhodamine qHTS for Zika virus inhibitors (AID 1347161); note: potency is the fitted concentration of half-maximal effect; nearly all actives have a fitted effect of over 60% in size
In short: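 Single-chain NS2B-NS3 protease, 25 nM, pH 8.0; compounds preincubated 15 min. Activity: Rhodamine110 release from 1.5 microM substrate over 15 min, room temperature, data fitted to 4-parameter Hill.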

[7] = Vero cells viability qHTS for Zika virus inhibitors (AID 1347167)
In short: (§1)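 To flag cytotoxic protease inhibitors, viability is measured by ATP-dependent luminescence (CellTiter Glo) after cells attached overnight receive compound for 24 to 48 hours in DMEM with 4% FBS.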

[8] = HepG2 cells viability qHTS for Zika virus inhibitors (AID 1347168)
In short: as §1

[9] = ZIKV-mCherry secondary qHTS for Zika virus inhibitors (AID 1347158); note: potency is the fitted concentration of half-maximal effect
In short: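 This orthogonal imaging screen measured ZIKV-mCherry infection of Vero cells exposed to compound, MOI 1, 48-72 h. Percent infection came from segmented nuclei scored mCherry-positive above 3 SD of negative controls.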

[10] = tested on: Zika virus NS2B-NS3 protease (linked); assay: 384 well plate NINDS AMC confirmatory qHTS for Zika virus inhibitors (AID 1347163); note: nearly all actives have a fitted effect of over 50% in size; note: potency is the fitted concentration of half-maximal effect
In short: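 Enzyme (5, 30 or 60 nM final) first met test compounds for ~15 min. The AMC-tagged peptide Ac-VKTGKR-AMC followed at 30 microM. Fluorescence was then recorded at 25 min and scaled against no-enzyme and no-inhibitor wells.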

[11] = tested on: Zika virus NS2B-NS3 protease (linked construct); assay: 384 well plate NINDS Rhodamine confirmatory qHTS for Zika virus inhibitors (AID 1347164); note: nearly all actives have a fitted effect of over 65% in size; note: potency is the fitted concentration of half-maximal effect
In short: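 Compounds are incubated about 15 minutes with linked protease (5, 30 or 60 nM final). Rhodamine 110-tagged Ac-LKRR substrate (10 microM final) is added and fluorescence measured after 25 minutes.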

[12] = Tertiary RLuc qRT-PCR qHTS assay for Zika virus inhibitors (AID 1347169); note: top concentration of the series differs between compounds; nearly all actives have a fitted effect of over 55% in size
In short: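 Orthogonal cell-based infection assay using recombinant ZIKV-RLuc (Cambodian) in Vero cells; compound added prior to virus at MOI 1-2. Incubation lasts 48-72 hrs at 37 degrees C before live-cell Renilla substrate is added and luminescence measured.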

[13] = OV-KATE Cancer Cell Toxicity qHTS against the NCATS CANVASS Library (AID 1347345)
In short: (§2)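 1000 cells/well seeded and rested 4 h at 37 °C before pin transfer of compounds in an 11-pnt series. Exposure 72 h at 37 °C/5% CO2; viability by CellTiter-Glo luminescence after 15 min at room temperature.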

[14] = HPAF-II Cancer Cell Toxicity qHTS against the NCATS CANVASS Library (AID 1347346); note: series mostly up to about 38 µM; nearly all actives have a fitted effect of over 55% in size
In short: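 Using 1000 HPAF-II cells per well, we titrated compounds over 11 concentrations for 72 h at 37 degrees C/5% CO2, with bortezomib as control. Cell survival was quantified by CellTiter-Glo luminescence.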

[15] = UWB1.289 Cancer Cell Toxicity qHTS against the NCATS CANVASS Library (AID 1347347); note: series mostly up to about 38 µM; nearly all actives have a fitted effect of over 60% in size
In short: as §2

[16] = OV-SAHO Cancer Cell Toxicity qHTS against the NCATS CANVASS Library (AID 1347348); note: series mostly up to about 38 µM; nearly all actives have a fitted effect of over 55% in size
In short: as §2

[17] = Panc-1005 Cancer Cell Toxicity qHTS against the NCATS CANVASS Library (AID 1347349); note: series mostly up to about 38 µM; nearly all actives have a fitted effect of over 60% in size
In short: as §2

[18] = SW1088 Cancer Cell Toxicity qHTS against the NCATS CANVASS Library (AID 1347350); note: potency is the fitted concentration of half-maximal effect; nearly all actives have a fitted effect of over 75% in size
In short: as §2

[19] = U-118MG Cancer Cell Toxicity qHTS against the NCATS CANVASS Library (AID 1347351); details: outcome: dose series up to 38.3 µM; note: series mostly up to about 38 µM
In short: as §2

[20] = tested on: Zika virus NS2B-NS3 protease; assay: Primary screen GU AMC qHTS for Zika virus inhibitors (AID 1347154); note: nearly all actives have a fitted effect of over 70% in size
In short: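 Unlinked Zika NS2B hydrophilic domain/NS3 protease domain noncovalent complex (25 nM final) in 10 mM Tris-HCl pH 8.0, 0.01% Tween 20, with AMC peptide substrate. Fluorescence (ex 340, em 450 nm) change over 15 min, room temperature; percent inhibition fitted to 4-parameter Hill equation.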

Measured: Potency

CCCCCOc1ccc(-c2cc(-c3ccc(C(=O)N[C@H]4C[C@@H](O)[C@@H](O)NC(=O)C5[C@@H](O)[C@@H](C)CN5C(=O)C([C@H](O)CC(N)=O)NC(=O)C([C@H](O)[C@@H](O)c5ccc(O)c(OS(=O)(=O)O)c5)NC(=O)C5C[C@@H](O)CN5C(=O)C([C@@H](C)O)NC4=O)cc3)no2)cc1 (stereo partly drawn) (X2-[Orn(4R-OH,5R-OH)][ξThr(3R)][ξPro(4R-OH)][ξhTyr(3S-OH,4S-OH,3'-OSO3H)][ξGln(3R-OH)][X3]; lactam 1-C)
active: [1] 21.5 µM | [2] 21.5 µM | [3] 4.82 µM | [4] 2.24 µM | [5] 4.47 µM | [6] 4.29 µM
inactive: [7] | [8]

C/C(=C\CC/C(C)=C/CC[C@]1(C)CCc2cc(O)cc(C)c2O1)CC/C=C(\C)C(=O)O
active: [1] 19.2 µM | [3] 3.83 µM | [4] 8.91 µM | [5] 2.2 µM | [6] 1.92 µM | [10] 5.01 µM | [11] 2.51 µM | [18] 18.8 µM
not listed: [2] | [20]
inactive: all other assays above

O=C(/C=C/c1ccccc1)OC[C@H]1O[C@@H](OC(=O)c2cc(O)c(O)c(O)c2)[C@H](O)[C@@H](O)[C@@H]1O
inactive: [5] | [12]
active: [3] 2.15 µM | [4] 3.98 µM | [6] 3.41 µM

O=C(Nc1ccccc1)Nc1ccc(-c2ccc(C(=O)C3CCCC3C(=O)O)cc2)cc1 (stereo unspecified)
inactive: [10] | [7] | [8] | [12]
active: [1] 27.8 µM | [2] 35 µM | [3] 4.94 µM | [4] 5.01 µM | [5] 3.55 µM | [6] 3.93 µM | [11] 11.2 µM

COc1cc2c(c(O)c1OC/C=C(\C)CC/C=C(/C)CCC=C(C)C)CN(C(CCC(=O)O)C(=O)O)C2=O (stereo unspecified)
inactive: [11] | [7] | [8]
active: [1] 27.1 µM | [2] 34.1 µM | [3] 3.41 µM | [9] 6.31 µM | [4] 2 µM | [5] 7.94 µM | [6] 2.71 µM | [10] 8.91 µM

COc1cc(Nc2nc3ccccc3nc2NS(=O)(=O)c2cccc(NC(=O)c3ccc(C)c(OC)c3)c2)cc(OC)c1
active: [1] 13.9 µM | [3] 1.39 µM | [4] 3.55 µM | [5] 7.94 µM | [6] 1.97 µM
inactive: [10] | [11] | [7] | [8]

COc1cc(Nc2ccc([N+](=O)[O-])cc2C(=O)O)cc2ccccc12
active: [1] 15.6 µM | [3] 1.97 µM | [4] 2.24 µM | [5] 2.82 µM | [6] 2.21 µM | [10] 2.82 µM | [11] 1.41 µM
inactive: [7] | [8]

COc1cc(CCCO)ccc1O[C@@H]1O[C@H](CO)[C@@H](O)[C@H](O)[C@H]1O
active: [3] 34.3 µM | [6] 34.3 µM
inactive: [4] | [12]

O=S(=O)(O)c1ccc(Nc2ncnc3c2ncn3[C@@H]2O[C@H](CO)[C@@H](O)[C@H]2O)cc1
inactive: [20] | [4] | [5]

O=C(O)C1(c2ccc(-c3ccc(Cl)c(Cl)c3)c(F)c2)CC1
active: [1] 44.1 µM | [2] 44.1 µM | [3] 11.1 µM | [4] 7.94 µM | [6] 6.98 µM | [10] 14.1 µM
inactive: [7] | [8] | [12]

CCOc1ccc(-c2cc(NC(=O)c3c(F)cccc3F)c(C(=O)O)s2)cc1
inactive: [7] | [8]
active: [1] 17.5 µM | [2] 27.8 µM | [3] 4.41 µM | [5] 5.01 µM | [6] 3.12 µM | [10] 7.08 µM | [11] 5.01 µM

C=C1C2CCC3C(CCC4[C@@]3(C)CCC[C@@]4(C)C(=O)O)(C2)[C@@H]1OC(=O)/C(C)=C\C (stereo partly specified)
inactive: [7] | [8] | [12]
active: [1] 21.5 µM | [3] 6.81 µM | [4] 6.31 µM | [6] 6.07 µM | [10] 39.8 µM | [11] 8.91 µM

C/C(=C\CCC(C)CCO)C(=O)OC[C@H]1O[C@@H](O[C@@H]2OC=C(C(=O)O)[C@H]3CC[C@](C)(O)[C@@H]23)C(O)[C@@H](O)C1O (stereo partly specified)
active: [1] 13.6 µM | [3] 4.29 µM | [4] 7.94 µM | [5] 5.62 µM | [6] 2.15 µM
inactive: [7] | [8]

CCC(C)/C=C(C)/C=C/C1=CC2=CC(=O)C(C)(O)C(OC(C)=O)C2CO1 (stereo unspecified)
active: [3] 30.6 µM | [4] 14.1 µM | [6] 34.3 µM
inactive: [5] | [12]

CC1(C)[C@H]2C[C@H](C/C=C\CCCC(=O)O)[C@@H](NC(=O)c3csc4ccc(O)cc34)[C@@H]1C2
active: [3] 24.8 µM | [4] 14.1 µM | [6] 31.2 µM
inactive: [5] | [12]

CC(C)=CCC[C@@](C)(O)[C@H]1CC[C@]2(C)[C@@H]1[C@H](O)CC1[C@@]3(C)CC[C@H](O[C@@H]4O[C@H](CO)[C@@H](O)[C@H](O)[C@H]4O[C@@H]4O[C@H](CO)[C@@H](O)[C@H](O)[C@H]4O)C(C)(C)[C@@H]3CC[C@]12C (stereo partly specified)
inactive: [4] | [12]
active: [3] 14.7 µM | [6] 16.5 µM
